# High-throughput results from PubChem.
# ssDAF12 agonist: S. stercoralis DAF-12 nuclear receptor activators, primary screen, cell-based, luminescence, HEK293, GRIP1 co-expression, lit1-tk-luc; activation, % at 6.8 µM; HEK293 ssDAF-12/GRIP1 lit1-tk-luc reporter; % of 3 µM dafachronic acid response; Nuclear hormone receptor DAF-12 (Strongyloides stercoralis); hit rate 1% among 370,000;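 active means activation above the mean over all tested compounds plus 3 SD, cut at about 0.9% in these data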;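 further: 0% = DMSO-only wells and 100% = 3 µM delta7-dafachronic acid wells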
# hcDAF12 agonist: H. contortus DAF-12 nuclear receptor activators, primary screen, cell-based, luminescence, HEK293, lit1-tk-luc reporter | HEK293 hcDAF-12 lit1-tk-luc reporter; 0% DMSO, 100% Δ7-dafachronic acid | activation, % at 6.8 µM | hit rate 1.4% among 370,000;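 active means activation above the mean of all tested compounds plus 3 SD, cut at about 5.5% in these data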;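 further: 100% = response to 3 µM Δ7-dafachronic acid high control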
# DAX1 inh-1: DAX1 (NR0B1) inhibitors on StAR promoter, primary screen, cell-based, luminescence, SF-1 (NR5A1), full-length DAX-1. inhibition, % at 6.8 µM. AID 652010, 2013. HEK293T StAR-luciferase reporter, SF-1/DAX-1 repression relief. hit rate 1.1% among 370,000;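 active means inhibition above the mean over all tested compounds plus 3 SD, cut at about 3.6% in these data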;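 further: 0% = DAX-1 cells with DMSO and 100% = cells lacking DAX-1 with DMSO; higher inhibition means more luminescence from relief of DAX-1 repression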
# DAX1 inh-2: DAX1 (NR0B1) inhibitors, primary screen, cell-based, HEK293, Gal4-DAX1, luciferase luminescence; Nuclear receptor subfamily 0 group B member 1 (Homo sapiens), P51843; HEK293 Gal4-DAX1 luciferase reporter; inhibition, % at 6.75 µM; hit rate 0.99% among 340,000;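 active means inhibition above the mean over all tested compounds plus 3 SD, cut at about 4.2% in these data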;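 further: 0% = DAX1-transfected cells with DMSO and 100% = empty-vector control cells with DMSO; inhibition shows as a rise in luminescence from relieved DAX1 repression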
# Target sequence (P51843 207-470 limits assumed): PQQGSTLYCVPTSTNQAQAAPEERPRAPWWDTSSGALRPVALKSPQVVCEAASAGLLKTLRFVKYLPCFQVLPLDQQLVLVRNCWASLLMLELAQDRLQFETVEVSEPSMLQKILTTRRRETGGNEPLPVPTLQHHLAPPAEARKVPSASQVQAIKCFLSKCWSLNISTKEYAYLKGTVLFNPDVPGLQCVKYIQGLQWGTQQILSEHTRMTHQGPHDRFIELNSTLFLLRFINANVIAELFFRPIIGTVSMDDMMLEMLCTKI
# hgDAF12 agonist: H. glycines DAF-12 receptor agonists, primary screen, cell-based, luminescence, HEK293, GAL4 fusion, UAS-luciferase; Nuclear hormone receptor DAF-12 (Heterodera glycines), GAL4 fusion; HEK293 GAL4-hgDAF12 UAS-luciferase reporter, agonist luminescence; normalized to butyrate control; activation, % at 6.8 µM; hit rate 1.8% among 370,000;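 active means activation above a cutoff set at the mean of all screened compounds plus 3 SD, cut at about 10% in these data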;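 further: 0% = DMSO wells and 100% = sodium butyrate wells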
# Starred values were filed as active, the others as inactive; x = no result given. Compounds with a hit are over-represented: about 4.1% of the library has one in this group of screens.
SMILES,ssDAF12 agonist,hcDAF12 agonist,DAX1 inh-1,DAX1 inh-2,hgDAF12 agonist
CCOC(=O)c1cnc(SCc2ccc(C)cc2)nc1N,-0.4,1.2,1.4,0.6,6.7
Cc1ccc(C2CCC3(CCC(=O)N3CCOC(=O)Nc3ccc(Br)cc3)CC2)cc1 (stereo not given),-0.8,-0.7,-0.1,x,1.4
CCOC(=O)[C@@]12CN(C(=O)OC(C)(C)C)CC=C1N(Cc1ccc(OC)cc1)C(=O)[C@H]2CC(=O)NCC1CCCCC1,-1.5,-3.6,-1.1,x,1.8
Cc1ccc(OCC(=O)N/N=C\c2cn(Cc3ccccc3)c3ccccc23)cc1C,1.0*,3.3,-0.2,-1.7,-0.3
O=C(COc1ccccc1)Nc1cc(Cl)ccc1Cl,-0.5,5.9*,1.0,4.6*,7.4
CC(C)(C)c1ccc(NC(=S)NCc2cccnc2)cc1,-0.6,-0.9,-0.5,5.2*,0.4
C/C(=N/NC(=O)CCCOc1ccc(Cl)cc1Cl)c1ccc(C)o1,1.1*,-1.1,-1.1,0.1,-0.2
CCCCc1nc2cc(C(=O)N3CCCCC3C(=O)OC)ccc2o1 (stereo not given),-0.2,-0.9,4.2*,1.0,12.2*
CCCCNC(=S)N(CCCO)Cc1cc2cc3c(cc2[nH]c1=O)OCCO3,-0.7,-0.1,0.0,1.2,0.0
COc1ccc(C(=O)c2ccccc2)cc1,15.7*,2.5,0.8,1.8,-0.3
COc1cccc(/C=N/NC(=O)CCn2c3ccccc3c3ccccc32)c1,1.4*,0.6,0.1,2.5,4.6
O=C(NCc1ccc2c(c1)OCO2)OCc1ccccc1,-0.7,2.2,4.0*,x,7.3
C[C@H]1C(c2ccccc2F)O[C@]2(C[C@H](O)c3c(ccc4ccccc34)O2)C[C@@H]1O (stereo not given in full),-0.3,3.7,-1.9,x,2.4
COCC1CCN(C(=O)c2cc(COc3cc(C)c(Cl)c(C)c3)on2)C1 (stereo not given),-0.3,6.3*,1.3,0.3,8.7
c1ccc(Cn2cnc3ccccc32)cc1,-0.6,2.7,2.0,2.3,12.9*
NS(=O)(=O)c1ccc(NC(=O)c2ccc(-c3ccccc3)cc2)cc1,-0.9,-0.3,0.7,x,3.0
COCCCNC(=O)C[C@H]1C[C@@]2(C(=O)OC)C(=C[C@H](COCc3ccccc3)O[C@@H]2C)N(Cc2cccc3ccccc23)C1=O,-0.6,-1.6,-0.8,x,-4.3
CCOC(=O)C1CCCN(C(=O)CC(c2ccccc2)c2ccccc2)C1 (stereo not given),-1.8,-1.5,-0.1,-1.4,0.8
O=C1CCCC(c2ccccc2)N1 (stereo not given),-1.5,-2.3,0.6,5.2*,-2.2
COc1ccc2nc(NC(=O)Nc3ccccc3OC)sc2c1,-0.2,1.8,1.9,3.3,8.8
CCCCNC(=O)C[C@@H]1C(=O)N2CCCC3=C2[C@@]1(C(=O)OC)CCCC3,-0.7,1.0,-0.2,x,-0.1
COc1ccc(-c2nc(Cn3c(SCc4cccc(F)c4)nc4ccncc43)c(C)o2)cc1OC,-1.6,-1.5,-0.9,-0.7,0.1
O=S(=O)(NCC(c1ccco1)N1CCc2ccccc2C1)c1ccc(Br)cc1 (stereo not given),-0.9,-0.7,3.7*,0.0,1.5
COC(=O)c1cc(NC(=O)/C=C/c2ccccc2)ccc1O,-1.2,0.7,0.9,x,11.4*
Cc1ccc(C)c(NC(=S)NCCc2c[nH]c3ccccc23)c1,-1.9,0.2,-0.3,0.1,-0.6
COc1ccc(S(=O)(=O)Nc2ccccc2Cl)cc1NC(C)=O,-0.7,0.7,-0.1,-0.5,7.6
O=C(NCCC1=CCCCC1)NC12CC3CC(CC(C3)C1)C2,0.0,4.7,3.7*,0.2,5.2
O=c1cc(-c2ccccc2)c2ccc(O)cc2o1,-1.5,-0.1,-0.1,1.1,1.0
COC(=O)C1=C(C)N(C)C(=NCc2cc(OC)c(OC)c(OC)c2)NC1c1ccc(Cl)cc1 (stereo not given),-0.3,-2.4,-0.5,x,-2.3
